Test results from the supplement of paper PMC6555819.

test system: LXRa homodimer (NR concentration 270 nM); test: PBM binding z-score (relative to random genomic background probes); higher = stronger binding; sequences stand for … in GC…GCGATTGACAGCGTAGAATGAAGG
Method in brief: (§1)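 On custom Agilent 4×180K arrays, double-stranded probes with 34-nt variable regions carried direct-repeat seeds, single-nucleotide variants, half-site ablations or random human genomic background. Ligand-free nuclear receptor dimers were applied for 1 h, and binding was read with antibodies against each partner (one per run). Binding z-scores come from regression-normalized fluorescence, with the random background probes as reference.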

| Sequence | PBM binding z-score |
| --- | --- |
| TCATATAGGTAAAGGTGAAAGTAGAACGATATGA | -0.101 |
| CCGAGTAGGTTATGCGGCATTCAGGCAACGGTGA | -0.177 |
| TCAGCCAGGTGAAGGTAACTCAGGTACGCAGTCG | -0.431 |
| ACTAGCAGGCCAAGTTTGGGTTACTCAAACAAAG | -0.394 |
| CCTCGGAGGAAAACAGGAGGTCAGAGCTGCCAGA | 1.63 |
| ATATGTTGGTTAGCTGGGGTCATTCAGACTAGGC | 2.39 |
| GCTTACGGGCCAAAGGTTATAGCATGAATAGAAT | -0.0531 |
| GCTAGCAGGCCATTTGGGTCACTTAATGACGGGC | -0.464 |
| ATCGAAAGGTCGAAGGTGAGTAAACCCACCCGAA | 0.284 |
| TTACCAATGTGAAGGTCGTTGATCCCTCTGTAGA | 0.434 |
| TCATATAGGTTATACAGGTGAAAGTCGGCATCTA | 0.882 |
| AATACAGGGTCACTAGGCCAGAGCAGGTACGAAT | 0.784 |
| CCAGACAAGTGAAAGGTAACTCAGTCTGGTACGC | -0.234 |
| CCTACTGGGCCACGAAGGGTCATTGATTCAGTGA | 0.54 |
| CAGCTTAGGTCAGGGCCAGTATAGGAGGAACGTT | -0.0157 |
| TCGCCTAGGTCATGCGGGCCAGTATAGTGTCGGC | 0.228 |
| ATCGAAAGGTCGAGGTGAGTAAAGAGAAAGGGAA | 0.0324 |
| ATACCAAGGTGATCGTGAGGGCGTTGATACTAAC | -0.00704 |
| CCTAATGGGCCATCAGGTCATTGATATCAACGTT | 1.1 |
| TAGCCTAGGTCATTCGGCCAGTATAGTACGCATC | 1.18 |

| Sequence | PBM binding z-score |
| --- | --- |
| TAAATGAGGTTATAAGATCAGGGAACGTTGCAAA | 0.212 |
| AGAATAAGGTTAAGATCAGGGAAACAGAATACAT | 0.239 |
| TAGCGTAGGTCATTCAGGGGCCAGTATAGAAAGC | 0.816 |
| TTTTGTAGATCAAGCAGGTTAAGAAAGCCTGAGT | 0.00472 |
| ATCTCTAGGTAACCAAGTTCAGTGATTGCCGAAC | 0.794 |
| TCATATAGGTAGAAGGTGAAAGTCGGTGTGGTAA | 0.0834 |
| ACAGACAGGTGATGAAGGTAATTCAGGCTATCAT | -0.115 |
| AGAACGAGGGAAATGAGTTGATAGCACGGGTGGC | -0.561 |
| ACTTACGGGTCAACGAGGTTATAACACGCGTATA | 1.28 |
| ACAGACCGGTGATGAAGGTAACTCAGGCTATCAT | -0.177 |
| AGAATGAGGTTATACGTAGATCATGGAAGAAAGT | 0.00529 |
| TGAATGAGGTTGTAAGATCAGGGAACGTTGCAAA | -0.429 |
| ACTAGCAGGCCAAGTTTGGGACACTCAAACAAAG | -0.588 |
| CGTCAAAGTTCAGGGTAACGTAACAGAAAGCAGC | 1.23 |
| ACAATTAGTTGAGACGAGGGCAACCGATAGGTTG | 0.178 |
| TCGAGTAGGTTAGTCGGGGCATTCAGCCAACATA | -0.628 |
| CAAACTCGGTCAAGGTCAAAGTCGGTTTGTGCCA | 3.66 |
| CCTACTGGGACATCAGGTCATTGATATCAACGTT | 2.8 |
| AGTCAAAGTTCAGGACGGGGTAACGTAAAGCACG | 1.34 |
| ATCTCTAGGTAAAGATAGTTTAGTGAATGCAAAT | 0.494 |

test system: LXRb:RXRa (NR concentration 270 nM, RXRa partner concentration 90 nM); test: as above
Method in brief: as §1

| Sequence | PBM binding z-score |
| --- | --- |
| TCATATAGGTAAAGGTGAAAGTAGAACGATATGA | 1.28 |
| CCGAGTAGGTTATGCGGCATTCAGGCAACGGTGA | -0.0522 |
| TCAGCCAGGTGAAGGTAACTCAGGTACGCAGTCG | 0.138 |
| ACTAGCAGGCCAAGTTTGGGTTACTCAAACAAAG | -0.296 |
| CCTCGGAGGAAAACAGGAGGTCAGAGCTGCCAGA | 1.44 |
| ATATGTTGGTTAGCTGGGGTCATTCAGACTAGGC | 4.32 |
| GCTTACGGGCCAAAGGTTATAGCATGAATAGAAT | 2.24 |
| GCTAGCAGGCCATTTGGGTCACTTAATGACGGGC | -0.142 |
| ATCGAAAGGTCGAAGGTGAGTAAACCCACCCGAA | 3.05 |
| TTACCAATGTGAAGGTCGTTGATCCCTCTGTAGA | 1.74 |
| TCATATAGGTTATACAGGTGAAAGTCGGCATCTA | 1.82 |
| AATACAGGGTCACTAGGCCAGAGCAGGTACGAAT | 3.77 |
| CCAGACAAGTGAAAGGTAACTCAGTCTGGTACGC | 0.206 |
| CCTACTGGGCCACGAAGGGTCATTGATTCAGTGA | 2.41 |
| CAGCTTAGGTCAGGGCCAGTATAGGAGGAACGTT | 0.814 |
| TCGCCTAGGTCATGCGGGCCAGTATAGTGTCGGC | 1.72 |
| ATCGAAAGGTCGAGGTGAGTAAAGAGAAAGGGAA | 2.59 |
| ATACCAAGGTGATCGTGAGGGCGTTGATACTAAC | 0.447 |
| CCTAATGGGCCATCAGGTCATTGATATCAACGTT | 1.48 |
| TAGCCTAGGTCATTCGGCCAGTATAGTACGCATC | 2.52 |

| Sequence | PBM binding z-score |
| --- | --- |
| TAAATGAGGTTATAAGATCAGGGAACGTTGCAAA | 1.55 |
| AGAATAAGGTTAAGATCAGGGAAACAGAATACAT | 2.09 |
| TAGCGTAGGTCATTCAGGGGCCAGTATAGAAAGC | 3.43 |
| TTTTGTAGATCAAGCAGGTTAAGAAAGCCTGAGT | 0.194 |
| ATCTCTAGGTAACCAAGTTCAGTGATTGCCGAAC | 0.577 |
| TCATATAGGTAGAAGGTGAAAGTCGGTGTGGTAA | 1.16 |
| ACAGACAGGTGATGAAGGTAATTCAGGCTATCAT | -0.471 |
| AGAACGAGGGAAATGAGTTGATAGCACGGGTGGC | -0.828 |
| ACTTACGGGTCAACGAGGTTATAACACGCGTATA | 5.13 |
| ACAGACCGGTGATGAAGGTAACTCAGGCTATCAT | -0.283 |
| AGAATGAGGTTATACGTAGATCATGGAAGAAAGT | 1.76 |
| TGAATGAGGTTGTAAGATCAGGGAACGTTGCAAA | -0.35 |
| ACTAGCAGGCCAAGTTTGGGACACTCAAACAAAG | -0.515 |
| CGTCAAAGTTCAGGGTAACGTAACAGAAAGCAGC | 2.3 |
| ACAATTAGTTGAGACGAGGGCAACCGATAGGTTG | 0.228 |
| TCGAGTAGGTTAGTCGGGGCATTCAGCCAACATA | 0.294 |
| CAAACTCGGTCAAGGTCAAAGTCGGTTTGTGCCA | 3.81 |
| CCTACTGGGACATCAGGTCATTGATATCAACGTT | 2.06 |
| AGTCAAAGTTCAGGACGGGGTAACGTAAAGCACG | 2.69 |
| ATCTCTAGGTAAAGATAGTTTAGTGAATGCAAAT | 0.361 |
